The results in this text go back to PubChem BioAssay (NCI).

Values joined by “and” are separate entries in the source; they are usually repeats but may differ in a detail not shown here. Equal entries are not always repeated. About 83,000 compounds went through this panel and 20% of them were active in at least one assay; those are over-represented in the sample as a whole.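 Activity criterion: percent growth below 10, measured after cells in 96-well plates were exposed to a single compound concentration for 48 hours.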 Active and inactive are the calls of the source.

Test systems include HT29 colon; SNB-75 CNS; SNB-19 CNS; U251 CNS; PC-3 prostate; SK-MEL-5 melanoma; UACC-62 melanoma; LOX IMVI melanoma; SK-MEL-28 melanoma; SK-MEL-2 melanoma; EKVX NSCLC; SN12C renal; UO-31 renal; TK-10 renal; ACHN renal; CCRF-CEM leukemia; MOLT-4 leukemia; HCT-15 colon; CAKI-1 renal; A498 renal.
What all share (assay): NCI-60 one-dose screen, 48 h (100 = growth as untreated, 0 = no growth, -100 = all killed)
Common to all, as to conditions: 10 µM unless noted

`CC(C)Oc1ccc2cc(-c3nn(CC4CCNCC4)c4ncnc(N)c34)ccc2c1`: the growth is 37.9% (inactive) and -13.1% (active) in the assay with HT29 colon; 59% (inactive) and -38.7% (active) in the assay on SNB-75 CNS; 92.7% (inactive) and 24.8% (inactive) in the assay with SNB-19 CNS; 77.7% (inactive) and -11.9% (active) with U251 CNS; 65.1% (inactive) and 16.6% (inactive) in the assay with PC-3 prostate; 59.8% (inactive) and -94.4% (active) with SK-MEL-5 melanoma. Also, the growth in the assay on UACC-62 melanoma is -65.3% (active); in the assay on LOX IMVI melanoma, 69.8% (inactive) and -80.3% (active); in the assay on SK-MEL-28 melanoma it was 79.1% (inactive) and -85.7% (active); in the assay with SK-MEL-2 melanoma, 100% (inactive); in the assay with EKVX NSCLC, 97.4% (inactive) and 26.2% (inactive); with SN12C renal it was 79.7% (inactive). For the same compound, the growth in the assay on UO-31 renal is 71.6% (inactive) and 36.9% (inactive); with TK-10 renal, 82.2% (inactive) and 14.6% (inactive); in the assay with ACHN renal it was 88.1% (inactive) and 14.1% (inactive); in the assay with CCRF-CEM leukemia, 60.6% (inactive) and -23% (active); in the assay on MOLT-4 leukemia it was 29% (inactive) and -23.8% (active).
Turning to `O=C1c2ccccc2C(=O)c2c(NCCNCCO)ccc(NCCNCCO)c21`, the growth was 70.2% (inactive) and 75.4% (inactive) and 72.6% (inactive) in the assay with HCT-15 colon; 2.99% (active) and 16.2% (inactive) and 14.9% (inactive) with HT29 colon; -26.9% (active) and -4.55% (active) and -6.89% (active) with SNB-75 CNS; -11% (active) and 14.5% (inactive) and 7.49% (active) in the assay with SNB-19 CNS; -4.94% (active) and 5.29% (active) in the assay with U251 CNS; -58.4% (active) and 36.2% (inactive) and 20.3% (inactive) in the assay with PC-3 prostate. The growth is -50.5% (active) and 7.59% (active) and 3.46% (active) in the assay with SK-MEL-5 melanoma; -73.4% (active) and 10.3% (inactive) and 6.9% (active) in the assay on UACC-62 melanoma; -35.6% (active) and 0.446% (active) and 1.46% (active) with LOX IMVI melanoma; -75.2% (active) and -0.89% (active) and -16.8% (active) in the assay with SK-MEL-2 melanoma; 38.4% (inactive) and 48.9% (inactive) with EKVX NSCLC; -0.766% (active) and 4.9% (active) and 7.36% (active) with SN12C renal. Moreover, the growth in the assay on TK-10 renal is 21.8% (inactive) and 54.6% (inactive) and 38.8% (inactive); in the assay with ACHN renal, 17.9% (inactive) and 24.5% (inactive) and 22.7% (inactive); with CAKI-1 renal it was 19.8% (inactive) and 50.9% (inactive) and 35.4% (inactive); in the assay with A498 renal, -4.91% (active) and 79.3% (inactive) and 29.9% (inactive); in the assay on CCRF-CEM leukemia it was 153% (inactive) and 10.2% (inactive) and 1.67% (active); in the assay on MOLT-4 leukemia, 143% (inactive) and -3.2% (active) and -1.56% (active).
Consider `Cc1cc(=O)[nH]c(O)c1C#N`, for which the growth in the assay on HCT-15 colon was 98% (inactive) and 107% (inactive); in the assay with HT29 colon it was 109% (inactive) and 116% (inactive); in the assay on SNB-75 CNS, 72.5% (inactive) and 96.7% (inactive); with SNB-19 CNS, 98.4% (inactive) and 94.7% (inactive); in the assay with U251 CNS, 101% (inactive) and 98.2% (inactive); in the assay with PC-3 prostate it was 114% (inactive) and 102% (inactive). Also, the growth is 100% (inactive) and 106% (inactive) in the assay with SK-MEL-5 melanoma; 97.7% (inactive) and 96.5% (inactive) in the assay on UACC-62 melanoma; 98.5% (inactive) and 97.1% (inactive) in the assay on LOX IMVI melanoma; 108% (inactive) with SK-MEL-2 melanoma; 99.6% (inactive) and 99.9% (inactive) with EKVX NSCLC; 102% (inactive) and 93.7% (inactive) in the assay on SN12C renal. In addition, the growth is 87.3% (inactive) and 105% (inactive) in the assay with UO-31 renal; 103% (inactive) and 92.9% (inactive) in the assay on TK-10 renal; 101% (inactive) and 95.7% (inactive) in the assay on ACHN renal; 90.3% (inactive) and 60.5% (inactive) in the assay on CAKI-1 renal; 113% (inactive) and 90.3% (inactive) in the assay on CCRF-CEM leukemia; 106% (inactive) and 101% (inactive) in the assay on MOLT-4 leukemia.
On to `Cn1c(SSc2ccc(-c3cccnc3)n2C)ccc1-c1cccnc1`, for which the growth with HT29 colon was 110% (inactive) and 115% (inactive); in the assay on SNB-75 CNS it was 89.4% (inactive) and 97.7% (inactive); with SNB-19 CNS, 110% (inactive) and 109% (inactive); in the assay on U251 CNS, 72.6% (inactive) and 106% (inactive); in the assay with PC-3 prostate, 65% (inactive) and 68.2% (inactive); in the assay with SK-MEL-5 melanoma it was 95.6% (inactive) and 91.6% (inactive). Besides, the growth with UACC-62 melanoma was 82.5% (inactive) and 109% (inactive); in the assay on LOX IMVI melanoma it was 59% (inactive) and 98.2% (inactive); in the assay with SK-MEL-28 melanoma, 98.9% (inactive) and 104% (inactive); in the assay on SK-MEL-2 melanoma, 106% (inactive) and 107% (inactive); with EKVX NSCLC, 94.8% (inactive) and 99.5% (inactive); in the assay with SN12C renal it was 100% (inactive) and 114% (inactive). The growth in the assay with UO-31 renal was 95.8% (inactive) and 104% (inactive); in the assay with TK-10 renal it was 117% (inactive) and 102% (inactive); with ACHN renal, 119% (inactive) and 108% (inactive); in the assay on CAKI-1 renal, 94.3% (inactive) and 103% (inactive); with A498 renal, 82.2% (inactive) and 95.7% (inactive); with CCRF-CEM leukemia, 45.2% (inactive) and 68.6% (inactive). The growth in the assay with MOLT-4 leukemia is 80.2% (inactive) and 17.5% (inactive).
As for `O=C(Nc1cccc(-n2ccc3c(NC(=O)c4ccccc4)nccc32)c1)c1ccc(Cl)c(C(F)(F)F)c1`, the growth was -15.1% (active) and 34.3% (inactive) with HCT-15 colon; 43% (inactive) with HT29 colon; 16% (inactive) and 84.4% (inactive) with SNB-75 CNS; 13.8% (inactive) and 55.4% (inactive) in the assay on SNB-19 CNS; 43.4% (inactive) with U251 CNS; -30.6% (active) and 51.1% (inactive) in the assay on PC-3 prostate. Moreover, the growth in the assay with SK-MEL-5 melanoma is -92.4% (active) and 57.4% (inactive); with UACC-62 melanoma, 5.48% (active) and 54.1% (inactive); in the assay with LOX IMVI melanoma, -80.3% (active) and 18.4% (inactive); with EKVX NSCLC, 38% (inactive) and 87.3% (inactive); in the assay with SN12C renal, -40% (active) and 64.5% (inactive); with UO-31 renal, 7.05% (active) and 75.7% (inactive). Also, the growth with TK-10 renal is 93.1% (inactive); with ACHN renal, 13% (inactive) and 53.5% (inactive); with CAKI-1 renal, -66.7% (active) and 42.8% (inactive); in the assay on A498 renal, 15.3% (inactive) and 75.5% (inactive); in the assay with CCRF-CEM leukemia, -25.3% (active) and 40.3% (inactive); in the assay with MOLT-4 leukemia, -4.82% (active) and 10.3% (inactive).
With `c1ccc2cc(C[n+]3ccn(Cc4ccc5ccccc5n4)c3)ccc2c1`, the growth is 96.3% (inactive) and 101% (inactive) in the assay on HCT-15 colon; -30.7% (active) and 10.7% (inactive) with HT29 colon; 18.9% (inactive) and 33.2% (inactive) with SNB-75 CNS; 13.3% (inactive) and 19.7% (inactive) in the assay on SNB-19 CNS; 12.4% (inactive) and 23% (inactive) in the assay on U251 CNS; 4.09% (active) and 14.7% (inactive) in the assay on PC-3 prostate. The growth with SK-MEL-5 melanoma was -87.6% (active) and -67.9% (active); in the assay with UACC-62 melanoma it was -1.09% (active) and 10.6% (inactive); in the assay with LOX IMVI melanoma, -30.6% (active) and 20.1% (inactive); with SK-MEL-2 melanoma, -35.6% (active) and -4.1% (active); in the assay on EKVX NSCLC, 15.9% (inactive) and 69% (inactive); with SN12C renal, 2.29% (active) and 11.9% (inactive). The growth in the assay with TK-10 renal was -27% (active) and 80.5% (inactive); in the assay with ACHN renal, 86.3% (inactive) and 102% (inactive); in the assay on CAKI-1 renal, 96.2% (inactive); with A498 renal it was 49.1% (inactive) and 61.6% (inactive); in the assay with CCRF-CEM leukemia, 10.8% (inactive) and 40.5% (inactive); in the assay with MOLT-4 leukemia, 0.992% (active) and 34% (inactive).
With `Nc1ncnc2c1ncn2C1CC(O)C(CO)O1` (centres undefined), the growth in the assay with HT29 colon is 109% (inactive) and 115% (inactive); with SNB-75 CNS it was 89.7% (inactive) and 92.9% (inactive); with SNB-19 CNS, 107% (inactive) and 103% (inactive); in the assay with U251 CNS, 102% (inactive) and 100% (inactive); in the assay with PC-3 prostate, 110% (inactive) and 102% (inactive); with SK-MEL-5 melanoma, 115% (inactive) and 108% (inactive). Besides, the growth with UACC-62 melanoma was 104% (inactive) and 105% (inactive); in the assay on LOX IMVI melanoma, 103% (inactive) and 105% (inactive); with SK-MEL-28 melanoma it was 123% (inactive) and 115% (inactive); in the assay with SK-MEL-2 melanoma, 37.6% (inactive) and 100% (inactive); with EKVX NSCLC it was 100% (inactive) and 118% (inactive); in the assay on SN12C renal, 105% (inactive) and 104% (inactive). Besides, the growth in the assay on UO-31 renal was 89% (inactive) and 88.8% (inactive); in the assay with TK-10 renal, 113% (inactive) and 109% (inactive); with ACHN renal, 110% (inactive) and 120% (inactive); with CAKI-1 renal, 103% (inactive) and 100% (inactive); with A498 renal, 105% (inactive) and 98.5% (inactive); with CCRF-CEM leukemia, 114% (inactive) and 99.2% (inactive). For the same compound, the growth with MOLT-4 leukemia was 114% (inactive) and 92.3% (inactive).
For `CC(O)Cn1cnc2c1c(=O)n(C)c(=O)n2C` (centres undefined), the growth in the assay with HCT-15 colon was 96.4% (inactive); with HT29 colon, 109% (inactive); in the assay on SNB-75 CNS, 83.5% (inactive); with SNB-19 CNS, 104% (inactive); with U251 CNS, 81.8% (inactive); with SK-MEL-5 melanoma, 101% (inactive). Besides, the growth in the assay on UACC-62 melanoma is 100% (inactive); with LOX IMVI melanoma it was 87.1% (inactive); in the assay on SK-MEL-28 melanoma it was 103% (inactive); in the assay on SK-MEL-2 melanoma, 98.7% (inactive); in the assay with EKVX NSCLC it was 100% (inactive); in the assay with SN12C renal it was 98.4% (inactive). Moreover, the growth in the assay with UO-31 renal is 88.7% (inactive); in the assay with TK-10 renal, 135% (inactive); with ACHN renal it was 98% (inactive); in the assay on CAKI-1 renal, 99.4% (inactive); in the assay on A498 renal it was 110% (inactive); with MOLT-4 leukemia, 98.3% (inactive).
Regarding `O=C(O)CSCc1nc2ccccc2[nH]1`, the growth in the assay on HCT-15 colon was 112% (inactive); with HT29 colon, 103% (inactive); with SNB-75 CNS it was 88.7% (inactive); in the assay with SNB-19 CNS, 97.4% (inactive); in the assay on U251 CNS, 109% (inactive); with PC-3 prostate it was 95.5% (inactive). For the same compound, the growth in the assay with SK-MEL-5 melanoma is 108% (inactive); in the assay with UACC-62 melanoma it was 93.9% (inactive); in the assay on SK-MEL-28 melanoma it was 105% (inactive); in the assay with SK-MEL-2 melanoma, 105% (inactive); with EKVX NSCLC, 117% (inactive); in the assay on SN12C renal it was 93.1% (inactive). The growth with UO-31 renal is 93.3% (inactive); in the assay on TK-10 renal it was 121% (inactive); in the assay on ACHN renal it was 99.8% (inactive); with CAKI-1 renal, 107% (inactive); in the assay with A498 renal it was 97% (inactive); in the assay on CCRF-CEM leukemia, 93.7% (inactive). Moreover, in the assay with MOLT-4 leukemia, the growth was 99.5% (inactive).
